Where “and” joins values, the source holds several entries; their conditions need not be identical. Equal entries are not always repeated. Records with an inconclusive call do not appear. Where a call stands in place of a potency, no number is given. Calls of active or inactive are those of the source. Unless noted, calls follow the shape of the dose curve; as a rule, active = well fitted cell-killing curve with a large enough effect in the repeat runs; inconclusive = weak or mixed curves; inactive = no such curve, though single readings can be large or run the other way.

Sequence of Peroxisome proliferator-activated receptor delta (Homo sapiens) (Q03181 whole entry, looked up): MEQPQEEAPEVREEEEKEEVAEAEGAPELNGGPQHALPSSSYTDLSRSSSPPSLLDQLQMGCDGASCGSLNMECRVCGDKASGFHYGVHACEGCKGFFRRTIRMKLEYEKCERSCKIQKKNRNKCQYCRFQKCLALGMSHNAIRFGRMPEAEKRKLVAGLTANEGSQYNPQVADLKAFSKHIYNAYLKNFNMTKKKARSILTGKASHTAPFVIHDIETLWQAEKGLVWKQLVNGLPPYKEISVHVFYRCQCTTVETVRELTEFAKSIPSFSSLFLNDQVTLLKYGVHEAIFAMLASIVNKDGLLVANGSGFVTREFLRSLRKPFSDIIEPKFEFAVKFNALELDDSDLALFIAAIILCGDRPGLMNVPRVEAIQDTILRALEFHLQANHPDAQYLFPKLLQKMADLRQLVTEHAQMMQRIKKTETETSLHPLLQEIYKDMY

The target of one test is Peroxisome proliferator-activated receptor delta (Homo sapiens) (UniProt Q03181). The experiment in a line: qHTS assay to identify small molecule agonists of the peroxisome proliferator-activated receptor delta (PPARd) signaling pathway (AID 743212; calls by dose curve;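 also: HEK293H cells with PPARd UAS beta-lactamase reporter GeneBLAzer system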). The following applies: HEK293H PPARd-UAS-bla, beta-lactamase FRET ratio, 17 h; series mostly up to 62.6 µM. In outline:
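Quantitative high-throughput agonist screen in a HEK293H beta-lactamase reporter line under UAS control. Compounds in DMSO, at 37 C. Fluorescence read after 2 h with FRET substrate at room temperature.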
(In general: Quantitative high-throughput screening tests each substance at several concentrations.)
For `O=C(O)c1cc(Cl)cc(Cl)c1`, the Potency result is “inactive”. Turning to `NC(N)=NC(=O)Cc1c(Cl)cccc1Cl`, the Potency entry is “inactive”. Consider `O=C(O)Cn1cnnn1`, for which the Potency result was “inactive”.

Turning to `Oc1c(Cl)cc(Cl)cc1Sc1cc(Cl)cc(Cl)c1O`, the Potency entry was “inactive”.

Test system in another test: not listed separately
The experiment in a line: qHTS assay to identify small molecule antagonists of the peroxisome proliferator-activated receptor delta (PPARd) signaling pathway - cell viability counter screen (AID 743213). Also: nearly all actives have a fitted effect of over 50% in size. Also: potency is read from the fitted curve at half-maximal effect. As to conditions: PPARd-bla HEK293H viability, CellTiter-Glo luminescence, 17 h; series mostly up to 62 µM. In a few lines: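 PPARd-bla HEK293H cells were treated with compounds plus agonist L165041 (300 nM final) for 17 h at 37 C. Viability was then read in the same wells by CellTiter-Glo luminescence after 30 min at room temperature.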
With `CC(C)(c1ccccc1)c1ccc(Nc2ccc(C(C)(C)c3ccccc3)cc2)cc1`, the Potency entry was “inactive”. As to `CN(C)c1ccc(C(=C2C=CC(=[N+](C)C)C=C2)c2ccccc2)cc1`, the Potency is 490 nM (active) and 3.35 µM (active). Regarding `CCN(CC)c1ccc2c(C)cc(=O)oc2c1`, the Potency entry is “inactive”. For the molecule `O=C(O[C@@H]1Cc2c(O)cc(O)cc2O[C@@H]1c1cc(O)c(O)c(O)c1)c1cc(O)c(O)c(O)c1`, the Potency result was “inactive”.

`CC(C)(C)NCC(O)c1cc(O)cc(O)c1` (centres undefined): the Potency entry was “inactive”. In the case of `Oc1c(Cl)cc(Cl)c(Cl)c1Cc1c(O)c(Cl)cc(Cl)c1Cl`, the Potency is 38.8 µM (active) and 24.5 µM (active). On the same count and under the same terms, as for `CCCCCCCCCCCCCC[P+](CCCC)(CCCC)CCCC`, the figure is 7.72 µM (active) and 11 µM (active); as for `CC(C(O)c1ccc(O)cc1)N1CCC(Cc2ccccc2)CC1` (centres undefined), “inactive”. In the case of `Nc1ccc2cc3ccccc3cc2c1`, the Potency result was “inactive”.

Regarding `Cc1cc(C2(c3cc(C)c(O)cc3C)OS(=O)(=O)c3ccccc32)c(C)cc1O`, the Potency entry is “inactive”.

In the case of `O=C1NCC2(CCN(CCc3ccccc3)CC2)O1`, the Potency result is “inactive”. For `O=C(O)c1cc(Cl)cc(Cl)c1`, the Potency result is “inactive”. As for `N[C@@H]1CONC1=O`, the Potency entry is “inactive”. As to `O=C(Oc1ccccc1)c1ccccc1O`, the Potency result is “inactive”. Turning to `CC(C)(C)NC(=O)[C@@H]1CN(Cc2cccnc2)CCN1C[C@@H](O)C[C@@H](Cc1ccccc1)C(=O)N[C@H]1c2ccccc2C[C@H]1O`, the Potency entry was “inactive”.

These data come from PubChem BioAssay (Tox21).
